Data published in PubChem BioAssay (NCI).
The panel holds about 79,000 compounds, 15% with a hit somewhere; the sample as a whole holds those more often. Unmarked numbers belong to inactive results. Calls of active or inactive are those of the source. Rule as the data show it: active = growth inhibition above about 70%; inactive = the rest.

Tests used:
[1] = NCI Yeast Anticancer Drug Screen. Data for the rad50 strain (AID 155);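 also: 0% = growth of vehicle-only cultures of the same strain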; settings: S. cerevisiae rad50 strain growth inhibition, active compounds read high
Method in brief: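 Inhibition values express reduced yeast growth in compound-treated cultures relative to vehicle-treated controls.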

[2] = NCI Yeast Anticancer Drug Screen. Data for the mec2-1 strain (AID 157); settings: S. cerevisiae mec2-1 strain, active compounds read high
Method in brief: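 Growth inhibition is read against vehicle-treated controls after compound exposure of the mec2-1 yeast strain, which is defective in DNA damage repair or cell cycle control.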

[3] = NCI Yeast Anticancer Drug Screen. Data for the sgs1 mgt1 strain (AID 161);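 also: 0% = growth of cultures given vehicle only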; settings: S. cerevisiae sgs1 mgt1 strain, active compounds read high
Method in brief: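 Compounds are added to genetically altered yeast, and growth is compared with cultures given vehicle alone to give percent inhibition.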

[4] = NCI Yeast Anticancer Drug Screen. Data for the cln2 rad14 strain (AID 165);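 also: 0% = growth equal to vehicle treated cultures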; settings: S. cerevisiae cln2 rad14 strain, active compounds read high
Method in brief: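 Growth inhibition, relative to vehicle-treated controls, is the read-out. The test organism is a yeast strain with defined genetic alterations, cln2 rad14.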

[5] = NCI Yeast Anticancer Drug Screen. Data for the bub3 strain (AID 167); settings: S. cerevisiae bub3 mutant strain, active compounds read high
Method in brief: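 Steps: expose the mutant yeast strain to compound; grow alongside vehicle-treated cultures; measure growth; express inhibition against the vehicle cultures.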

[6] = NCI Yeast Anticancer Drug Screen. Data for the mlh1 rad18 strain (AID 175); settings: S. cerevisiae mlh1 rad18 strain growth inhibition, active compounds read high
Method in brief: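 Cells of a genetically altered yeast strain, deficient in DNA damage repair, were treated with compound. Their growth was then compared with that of vehicle-treated cultures to give inhibition.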

[7] = at 5.0 µM (retest, dose inferred, filed as 0.5)
[8] = at 50.0 µM (retest, dose inferred, filed as 5.0)

| SMILES | growth inhibition [1, 7] | growth inhibition [1, 8] | growth inhibition ([1]; at 50.0 µM) | growth inhibition [2, 7] | growth inhibition [2, 8] | growth inhibition ([2]; at 50.0 µM) | growth inhibition [3, 7] | growth inhibition [3, 8] | growth inhibition ([3]; at 50.0 µM) | growth inhibition [4, 7] | growth inhibition [4, 8] | growth inhibition ([4]; at 50.0 µM) | growth inhibition [5, 7] | growth inhibition [5, 8] | growth inhibition ([5]; at 50.0 µM) | growth inhibition [6, 7] | growth inhibition [6, 8] | growth inhibition ([6]; at 50.0 µM) |
| --- | --- | --- | --- | --- | --- | --- | --- | --- | --- | --- | --- | --- | --- | --- | --- | --- | --- | --- |
| CC(=O)Nc1ccc2c(c1)Cc1cccc(F)c1-2 | 11% | 14% | 70.3% (active) | 6% | 5% | 17.7% | 14% | 3% | 22.4% | 29% | 7% | 9.1% | 17% | 8% | 61.9% | -2% | 1% | 32.1% |
| CC(C)(CC(=O)NNc1ccccc1)C(=O)O | 7% | 72% (active) | 57.6% | 4% | 61% | 20.2% | 14% | 60% | 72% (active) | 19% | 82% (active) | 79.2% (active) | 22% | 94% (active) | 89.5% (active) | 32% | 95% (active) | 85.8% (active) |
| COc1ccc(OC)c2c1C=C[C@H](C1(C)SCCS1)C2C(C)=O (some centres not stated) | 6% | 82% (active) | 74% (active) | -4% | 88% (active) | 82% (active) | 6% | 77% (active) | 80.7% (active) | 7% | 83% (active) | 72.3% (active) | -2% | 90% (active) | 76.5% (active) | -13% | 92% (active) | 77% (active) |
| COc1ccc(C(=O)c2cc(Cl)ccc2N)cc1 | 16% | 93% (active) | 99% (active) | -1% | 87% (active) | 98.2% (active) | 8% | 91% (active) | 99.1% (active) | -8% | 71% (active) | 92.1% (active) | 1% | 73% (active) | 99.2% (active) | -1% | 95% (active) | 94.2% (active) |
| CCCCCCCC(CC(=O)O)OC(=O)CC(CCCCCCC)OC1OC(C)C(O)C(O)C1OC1OC(C)C(O)C(O)C1O (configuration not stated) | -62% | 68% | 87.2% (active) | -26% | -5% | 91.8% (active) | -43% | 55% | 92.3% (active) | -42% | 37% | 82.3% (active) | -47% | 96% (active) | 89.5% (active) | -68% | 96% (active) | 84.2% (active) |
| CSc1nc(=Nc2ccccc2)sn1-c1ccccc1 | 10% | 98% (active) | 98.8% (active) | 26% | 98% (active) | 99.5% (active) | 27% | 98% (active) | 99.2% (active) | 27% | 97% (active) | 99.4% (active) | 41% | 98% (active) | 99.3% (active) | 15% | 98% (active) | 99% (active) |
| COc1cc(C/C(=C/c2ccc(OC)c3occc23)[N+](=O)[O-])cc(OC)c1OC | 18% | 100% (active) | 70.6% (active) | 29% | 100% (active) | 82.8% (active) | 31% | 99% (active) | 82.9% (active) | 4% | 99% (active) | 64.8% | 12% | 97% (active) | 60.7% | 23% | 100% (active) | 87.2% (active) |
| CC(=O)Oc1ccc(N=[N+]([O-])c2ccc(OC(C)=O)cc2)cc1 | 5% | 12% | 1.95% | 13% | 40% | -2.6% | 2% | 19% | 45.6% | 10% | 23% | 18.4% | -4% | 2% | 14.7% | -1% | 5% | -13% |
| COc1cc(C(=O)OCC(C)C)ccc1O | 3% | 33% | 15.1% | 3% | 4% | 6.2% | 2% | 8% | 2.8% | 2% | 14% | -16.1% | 96% (active) | 98% (active) | 45.3% | -5% | 13% | 3.3% |
| O=C(Nc1ccccc1Cl)c1cccnc1 | -146% | -174% | 6.55% | -48% | -56% | 14.8% | -56% | -70% | 9.25% | -48% | -63% | 51.6% | -63% | -81% | -7.4% | -112% | -123% | 4.45% |
| CC(Cc1ccccc1)NNC(C)Cc1ccccc1 (configuration not stated) | 10% | 81% (active) | 99.5% (active) | 4% | 64% | 96.2% (active) | 11% | 90% (active) | 75.5% (active) | -39% | 63% | 83.2% (active) | 16% | 91% (active) | 94.5% (active) | 7% | 83% (active) | 99.5% (active) |
| O=C(CC(=O)c1ccccc1)CC(=O)c1cccc(Cl)c1 | -1% | 87% (active) | 81.1% (active) | 5% | 89% (active) | 65% | -1% | 87% (active) | 76.2% (active) | -9% | 77% (active) | 18.4% | 8% | 94% (active) | 78.5% (active) | 4% | 93% (active) | 85.2% (active) |
| CC(C)SC(=S)S(=O)(=O)c1ccc(Cl)cc1 | 5% | 69% | 99.4% (active) | 0% | 64% | 99.8% (active) | 18% | 74% (active) | 99.7% (active) | -6% | 63% | 78.2% (active) | 11% | 83% (active) | 99.7% (active) | 8% | 76% (active) | 99.7% (active) |
| CCCC(CC)c1cc(O)c(O)cc1C(CC)CCC (configuration not stated) | 1% | 56% | 73% (active) | -18% | 33% | 69.5% | 9% | 29% | 43.9% | -5% | 70% (active) | 79.8% (active) | -9% | 54% | 65.8% | 6% | 62% | 77.8% (active) |
| C[n+]1c(/C=C\c2ccccc2)sc2ccccc21 | 23% | 89% (active) | 82.8% (active) | 21% | 90% (active) | 82.3% (active) | 33% | 93% (active) | 88.7% (active) | 19% | 83% (active) | 74.8% (active) | 7% | 86% (active) | 76.9% (active) | 15% | 81% (active) | 87% (active) |
| COC1CC(C)(NC(C)=O)C2OC(c3ccccc3)OCC2O1 (configuration not stated) | -5% | -16% | 81.8% (active) | -11% | -15% | 81.2% (active) | -7% | -24% | 71.9% (active) | -40% | 10% | 75.5% (active) | -21% | -8% | 82.7% (active) | -1% | -3% | 70.4% (active) |
| O=C1c2cccc(S(=O)(=O)O)c2C(=O)c2cccc([N+](=O)[O-])c21 | 2% | 30% | 31.1% | 0% | 31% | 23% | 5% | 45% | 16.3% | -1% | 28% | -8.35% | -1% | 25% | 16.6% | 6% | 40% | 69.1% |
| CN(C)Cc1cc(C(C)(C)C)cc(C2CCCCC2)c1O | 2% | 58% | 66.4% | -9% | 66% | 38.5% | -1% | 95% (active) | 74.3% (active) | -4% | 8% | 61.7% | -6% | 40% | 71.8% (active) | 1% | 94% (active) | 92.4% (active) |
| COc1ccccc1NC(=O)/C(=C/c1ccccc1)C(C)=O | -1% | 12% | 48.6% | -2% | -2% | -3.05% | 11% | 12% | 16.7% | 1% | 21% | 49.1% | -2% | 25% | -4.75% | 3% | 26% | 66.5% |
